Screening data as filed in PubChem BioAssay.
The list is not random: actives were taken first. Their share in the collection is about 5.9%.
GLP1R cytotox – cytotoxicity in counter-screen for GLP-1R inverse agonists | HEK293 cAMP-luciferase reporter cells, luminescence, 24 h | Potency, µM (doses to about 38.3 µM), hits mostly inhibitors | 410,000 tested, 0.13% active | AID 624418;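 also: loss of luciferase light is scored as toxicity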
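Here, cytotoxicity is scored as loss of luminescence. The MLSMR collection was tested on cells seeded in medium containing 10% Nu serum, with a 24 hr compound exposure preceded by 12 hours of culture.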
Gal4-VP16 FLuc – Gal4-VP16 reporter inhibition counter-screen; Drosophila S2 Gal4-VP16 UAS-luciferase, luminescence, 20 h; Potency, µM (series often up to 53.6 µM), hits mostly inhibitors; 310,000 tested, 3.5% active; AID 2546;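 also: Gal4-VP16 expression switched on by copper sulfate through the metallothionein promoter; nearly all actives have a fitted effect of over 50% in size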
GLP-1R agonist – agonists of human GLP-1 receptor; HEK293 GLP-1R CRE-luciferase, luminescence, 4-6 h; cells express a hypersensitive GLP-1R form; Potency, µM (highest dose often 45.6 µM), most hits filed as activators; 380,000 tested, 0.007% active; AID 624172
Target sequence (P43220 whole entry, looked up): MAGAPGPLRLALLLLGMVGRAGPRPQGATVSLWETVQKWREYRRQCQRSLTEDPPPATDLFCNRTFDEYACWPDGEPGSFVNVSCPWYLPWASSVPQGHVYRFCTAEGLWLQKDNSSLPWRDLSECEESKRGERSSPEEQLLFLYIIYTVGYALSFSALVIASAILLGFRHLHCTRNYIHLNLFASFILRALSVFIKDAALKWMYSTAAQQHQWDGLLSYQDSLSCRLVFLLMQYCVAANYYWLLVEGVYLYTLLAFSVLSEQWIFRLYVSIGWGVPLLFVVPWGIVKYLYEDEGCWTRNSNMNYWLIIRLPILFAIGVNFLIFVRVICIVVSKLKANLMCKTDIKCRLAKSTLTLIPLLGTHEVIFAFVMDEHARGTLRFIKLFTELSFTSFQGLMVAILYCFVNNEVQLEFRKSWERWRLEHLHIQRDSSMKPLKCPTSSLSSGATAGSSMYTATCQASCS
GLP-1R inv ag – GLP-1 receptor (human) inverse agonism; P43220; HEK293 GLP-1R CRE-luciferase, luminescence, 24 h; GLP-1R form is constitutively active; Potency, µM (doses to about 38.3 µM), usual class: inhibitors; 410,000 tested, 1.6% active; also: nearly all actives have a fitted effect of over 55% in size
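Inverse agonism was detected as reduced cAMP-driven luciferase luminescence after 24 h compound treatment. The cells were HEK293 clones expressing constitutively active human GLP-1R with the reporter. Reporter-only and GPR119 cell lines served as counterscreen controls.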
RORg inh – inhibitors of mouse ROR gamma transcriptional activity | P51450 | Drosophila S2 Gal4-RORgamma UAS-luciferase reporter, 20 h | Potency, µM (series often up to 53.6 µM), actives largely listed as inhibitors | 310,000 tested, 5.4% active | AID 2551; also: nearly all actives have a fitted effect of over 60% in size
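Schneider cells (Drosophila), stable Gal4 DBD–ROR gamma + UAS-luc; 1 hr cmpd preincubation; Cu2+ induction 700 uM final; 20 hr ambient; luminescence.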
A number is an active result; 0 = inactive; ? = inconclusive; - = no result shown; ! = a repeat was not active; [ ] = dose if it differs, or a comment. Calls follow the shape of the dose curve; as a rule, active = well fitted curve in the direction sought with a large enough effect; inconclusive = small, poorly fitted or top-dose-only effect, or another doubt; inactive = no such curve, though single readings can be large; an effect the other way counts as inactive or inconclusive.

SMILES	GLP1R cytotox	Gal4-VP16 FLuc	GLP-1R agonist	GLP-1R inv ag	RORg inh
O=C(NCc1ccc2c(c1)OCO2)c1nc(S(=O)(=O)Cc2ccccc2F)ncc1Cl	?	3.5µM	0	?	7.1µM
N#CC(c1cccc([N+](=O)[O-])c1)C(CC(=O)c1ccccc1)c1ccccc1 (stereo not drawn)	0	-	0	?	-
Cc1cccc(NC(=S)Nc2ccc(Oc3ccccc3)cc2)n1	?	?	0	?	0
CCOc1ccc(-n2c(-c3ccc(Br)cc3)cc3c2CC(C)(C)CC3=O)cc1	0	-	-	0	-
COCCCNC(=O)CC(c1cc(OC)c(OC)c(OC)c1)N1Cc2ccccc2C1=O (stereo not drawn)	0	-	0	0	-
Cc1cccc(C)c1NC(=O)CCCSc1nnc(-c2ccc(Cl)cc2)n1-c1ccccc1	0	0	0	5.6µM	?
CCOC(=O)C1CCCN(C(=O)c2cc(-c3ccncc3)nc3ccccc23)C1 (stereo not drawn)	0	-	0	0	-
CC(C)=CCc1c(O)cc2occ(-c3ccc4c(c3)OCO4)c(=O)c2c1O	-	14.1µM	-	-	?
C=CCC1C=CC(Oc2ccc(OC)cc2)C(CO)O1 (stereo not drawn)	-	0[10 µM]	-	-	0[10 µM]
Oc1cc2c(cc1O)C1c3ccc(O)c(O)c3OCC1(O)C2 (stereo not drawn)	?	13µM!	0	0	?
O=S(=O)(Nc1ccccc1N1CCCCC1)c1ccc(Cl)s1	0	0	0	10µM	0
O=C(N/N=C/c1ccccc1O)c1ccc2c(c1)OCO2	0	1.78µM	0	?	0.562µM
O=C(/C=C/c1ccc(OCCCF)cc1)N1CCN(Cc2ccccc2)CC1	0	0	0	10µM	?
CC(NC(=S)NCCCN1CCOCC1)C1CC2CCC1C2 (stereo not drawn)	?	?	0	0	5.6µM
CCCCCC(O)/C=C/C=C\CCCCCCCC(=O)O (stereo not drawn)	-	0	-	-	0
Cc1occc1C(=O)N/N=C/c1sc(N2CCOCC2)nc1-c1ccccc1	0	?	0	0	12.6µM
CC(=O)N(Cc1ccc(F)cc1)C1=C(NCc2ccccc2)C(=O)c2ccccc2C1=O	?	?	0	10µM	13µM
CCCCCCCCCCCC(=O)OCC(O)C1OCC(O)C1O (stereo not drawn)	-	0	0	-	0
CCCOc1ccc(-c2nonc2NC(=O)c2cc(OC)c(OC)c(OC)c2)cc1OCCC	0	-	-	?	-
CCn1c(CNc2ccc(Cl)cc2)nnc1SCC(=O)NCc1ccccc1	0	0	0	?	0
CCOc1ccccc1NC(=O)CN1C(=O)C2(SCC(=O)N2c2ccc(C)cc2)c2ccccc21 (stereo not drawn)	0	-	0	0	-
Cc1cccc(C(=O)Nc2cccc(OCc3cc(=O)n4cccc(C)c4n3)c2)c1	0	-	-	0	-
CCCCNC(=S)NNC(=O)c1c(C)nc2ccccn12	0	0	0	0	13µM
O=C(CCN1C(=O)c2ccccc2C1=O)Oc1ccc2ccccc2c1	0	0	0	0	0
Cc1cc(NC(=O)C2CCC2)n(-c2ccccn2)n1	0	0	?	0	0
SMILES	GLP1R cytotox	Gal4-VP16 FLuc	GLP-1R agonist	GLP-1R inv ag	RORg inh
COc1ccc(C(=O)N2CCC3(CCN(C(=O)Nc4ccccc4)CC3)CC2)cc1	-	0	-	-	0
CCCCOc1ccc(C(=O)N2CCN(CCc3ccccn3)CC2)cc1	0	-	-	?	-
CC(C)(C)OC(=O)NCc1ccc(CNC(=O)c2[nH]cnc2C(=O)NCC(=O)OCc2ccccc2)cc1	0	22µM	0	0	0
CCc1cc(-c2n[nH]c(=S)n2C(C)c2ccccc2)cs1 (stereo not drawn)	0	0	0	0	0
COc1ccc2c(-c3ccccc3)cc(=S)[nH]c2c1	0	?	0	0	1µM
CCC/C=N/NC(=O)CNC(=O)c1ccccc1Cl	0	0	0	0	0
Cc1cc(C)c(NC(=O)Cn2nc3c(cc2=O)CCCC3)c(C)c1	0	-	-	0	-
CCc1nn(CC(=O)NCCc2ccc(OC)cc2OC)c(=O)c2cc3sccc3n12	0	-	-	0	-
Cc1ccc(NC(=O)CN2CCCC2c2cccs2)cc1S(=O)(=O)N1CCCCC1 (stereo not drawn)	0	-	0	4.5µM	-
Cc1nn(CCC(=O)NNC(=S)NCC(C)C)c(C)c1Br	?	1.4µM	0	?	0.71µM
CCOc1cccc2cc(-c3nc4sc5c(c4c(=O)[nH]3)CCC(C)C5)c(=O)oc12 (stereo not drawn)	0	-	-	0	-
Cc1cc(=O)n(Cc2ccc(OC(C)C)cc2)c(=S)[nH]1	0	?	0	0	7.94µM
Cc1ccc(S(=O)(=O)Nc2cccc(-c3ccc(N4CCC(C)CC4)nn3)c2)s1	0	-	-	?	-
O=C(CSc1nncn2c1cc1occc12)Nc1ccccc1C(F)(F)F	0	-	-	0	-
O=C(C1CCC1)N1CCCc2cc(S(=O)(=O)Nc3ccc(F)cc3)ccc21	0	-	-	?	-
Cc1ccc(C(=O)CSc2nnc(CNc3ccc(C)cc3C)n2Cc2ccco2)cc1	0	0	0	10µM	0
Cc1ccc(-c2csc(NC(=S)NC(=O)c3cccs3)n2)cc1	0	0	0	0	2µM
CC(=O)N(C)c1ccc(NC(=S)NC(=O)/C=C/c2ccco2)cc1	0	0	0	0	10µM
CC(=O)NCCNc1nc(-c2cccnc2)nc2ccccc12	-	0	-	-	0
Cc1cc(NC(=O)c2ccccc2F)n(-c2nc3ccccc3[nH]2)n1	0	4.5µM	0	0	1.1µM
Cc1[nH]n(-c2ccccc2)c(=O)c1/C=N/NC(=O)C(C)C	0	3.2µM	0	0	6.3µM
CNC(=O)NC(=O)C(C)OC(=O)CCCSc1nc2ccccc2s1 (stereo not drawn)	0	4.5µM	0	0	7.1µM
COc1ccc2c(c1)c1c(c(=O)n(-c3ccccc3)c(=O)n1CC(=O)Nc1ccc(C)c(C)c1)n2C	0	-	0	0	-
Cc1cccc(NC(=S)Nc2cccc(C)n2)n1	?	6.3µM	0	?	?
O=C(NC(=S)Nc1ccc(Cl)cn1)C(c1ccccc1)c1ccccc1	0	4µM	0	?	4µM
SMILES	GLP1R cytotox	Gal4-VP16 FLuc	GLP-1R agonist	GLP-1R inv ag	RORg inh
C/C(=N\NC(=O)c1nnn(-c2nonc2N)c1CN1CCCCC1)c1ccccc1O	0	?	0	0	6.3µM
COc1cc(NC(=O)CN2C(=O)C(c3ccc(C)cc3)=NC23CCCCCC3)cc(OC)c1	0	-	-	0	-
O=C(/C=C/c1ccccc1[N+](=O)[O-])Nc1ccccc1	0	0	0	0	0
COc1ccc(-c2cnn3c(N)c(S(=O)(=O)c4ccccc4)cnc23)cc1	0	5.62µM	0	0	2.82µM
COc1ccc(S(=O)(=O)N2CCCCCC2)cc1NC(=O)Cc1cccc(C(F)(F)F)c1	0	-	0	10µM	-
Cc1ccc(CNC(=O)c2ccc(CN3CC(=O)N4CCCCC4C3=O)cc2)cc1 (stereo not drawn)	0	-	-	0	-
CCCCCCCCCCCCCCOc1ccc(C(=O)O)o1	-	0	-	-	0
O=C1CC(c2ccccc2)Cc2[nH]c(=O)c(-c3nc(-c4cccc(Cl)c4)cs3)cc21 (stereo not drawn)	0	-	-	0	-
COc1ccc(N(CC(=O)Nc2ccc(C)cc2C)S(=O)(=O)c2c(C)n[nH]c2C)cc1	0	0	0	?	0
